Compounds with a hit are over-represented: about 2.3% of the library has one in this group of screens.
Rtt109 HAT inh – inhibitors of C. albicans Rtt109/Vps75 HAT, primary screen, biochemical, ThioGlo CoA-SH fluorescence, plate reader. Histone acetyltransferase RTT109 (Candida albicans (strain SC5314 / ATCC MYA-2876)), …. purified Rtt109/Vps75, 4 h. inhibition, % at 34.9 µM. 330,000 compounds, 0.16% hits. AID 540336, 2011;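 active = inhibition of at least 50% in every replicate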
PDI inh – inhibitors of human PDI, primary screen, biochemical, turbidity, single point, plate reader | Protein disulfide-isomerase (Homo sapiens), P07237 | PDI insulin aggregation turbidity, A650, 90 min | inhibition, % at 10 µM | 350,000 compounds, 0.052% hits;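 active = mean inhibition across replicates of 30% or more, whatever share of single replicates reach that level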
Target sequence (P07237 whole entry, looked up): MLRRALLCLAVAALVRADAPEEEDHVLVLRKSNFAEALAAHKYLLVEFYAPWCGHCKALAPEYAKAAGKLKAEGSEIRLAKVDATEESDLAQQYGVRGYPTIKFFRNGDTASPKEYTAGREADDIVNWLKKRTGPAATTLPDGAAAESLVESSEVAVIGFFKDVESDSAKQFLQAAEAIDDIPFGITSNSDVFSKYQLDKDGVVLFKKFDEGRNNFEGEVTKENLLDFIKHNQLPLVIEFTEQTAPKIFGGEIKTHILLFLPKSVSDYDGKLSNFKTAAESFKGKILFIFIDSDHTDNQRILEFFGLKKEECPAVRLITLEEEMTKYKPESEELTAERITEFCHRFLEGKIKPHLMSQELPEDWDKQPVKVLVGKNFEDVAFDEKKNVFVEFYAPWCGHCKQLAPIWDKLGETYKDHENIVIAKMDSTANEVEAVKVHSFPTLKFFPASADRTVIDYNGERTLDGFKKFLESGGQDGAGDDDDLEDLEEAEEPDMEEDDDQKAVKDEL
SIRT5 block – SIRT5 desuccinylase inhibitors, primary screen, biochemical, fluorescence imaging, single point, set 5. NAD-dependent protein deacylase sirtuin-5, mitochondrial (Homo sapiens), Q9NXA8. inhibition, % at 15 µM. 330,000 compounds, 1.1% hits. Purified SirT5, succinyl-peptide AMC, trypsin-coupled fluorescence; in the data active = inhibition above about 15%
ERp5 block – inhibitors of ERp5-driven insulin aggregation, primary screen, biochemical, turbidity, absorbance 650 nm, single point; 90 min; inhibition, % at 9.99 µM; 350,000 compounds, 0.05% hits;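 active = mean replicate inhibition above about 25%, with every replicate also reaching it, limit read from the data, passing the limit was not always enough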
DENV2 CPE rescue – inhibitors of DENV2 cytopathic effect, primary screen, cell-based, plate reader, single concentration | 350,000 compounds, 1.7% hits | AID 651640, 2012 | DENV2-infected cells, cytopathic effect rescue | CPE inhibition, % at 9.99 µM; in the data active = CPE inhibition above about 20%, passing the limit was not always enough; tested in BHK-21 cells;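 note: 0% = median of neutral control wells and 100% = median of positive control wells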
Starred values were filed as active, the others as inactive; ? = inconclusive; / = no result given; ! = not confirmed by another sample.

SMILES | Rtt109 HAT inh | PDI inh | SIRT5 block | ERp5 block | DENV2 CPE rescue
CCc1ccc(NC(=O)c2nc(S(=O)(=O)Cc3ccccc3)ncc2Cl)cc1 | 3 | 9 | -1 | -1 | 1
COc1ccc(C#Cc2cnc3c(c2)C(=O)N([C@H](C)CO)C[C@@H](C)[C@@H](CN(C)C(C)=O)O3)cc1 | / | / | 1 | -6 | 0
O=C1N(c2ccccc2)CCN1c1ccccc1 | 0 | 17 | 1 | 2 | 6
Cc1c(C(=O)c2ccc(N(C)C)cc2)c2ccccn2c1CCC#N | 2 | -5 | 112* | 4 | -4
COc1ccc(S(=O)(=O)Nc2ccc3c(c2)C(=O)N([C@@H](C)CO)C[C@H](C)[C@@H](CN(C)S(=O)(=O)c2cccs2)OCCCC[C@H](C)O3)cc1 | / | / | -1 | 2 | 1
O=C(COc1ccc(-n2ccnc2)cc1)Nc1cccc(Cl)c1 | -6 | 1 | 23* | 6 | 7
C[C@H](CO)N1C[C@H](C)[C@@H](CN(C)C(=O)Nc2ccc3c(c2)OCO3)Oc2ccc(NC(=O)C3CC3)cc2CC1=O | / | / | -2 | -3 | 54*
C[C@H]1CCCCO[C@H](CN(C)Cc2ccccc2)[C@@H](C)CN([C@@H](C)CO)C(=O)c2cc(NS(=O)(=O)c3ccc(F)cc3)ccc2O1 | / | / | -1 | 0 | 29*
C[C@H]1CN([C@@H](C)CO)C(=O)c2cc(NC(=O)CCC(F)(F)F)ccc2O[C@H]1CN(C)C(=O)Nc1cccc2ccccc12 | / | / | 8 | -2 | 26*
CO[C@H]1CN(C)C(=O)c2cc(NC(=O)c3ccccc3F)ccc2OC[C@@H](C)N(CC2CCOCC2)C[C@H]1C | / | / | 4 | 2 | -1
C[C@@H]1CN([C@H](C)CO)C(=O)c2cc(NC(=O)Nc3ccccc3)ccc2O[C@H]1CN(C)S(C)(=O)=O | / | / | 0 | 2 | -15
O=C(NCCN1CCOCC1)c1ccc2c(c1)N(Cc1ccc(F)cc1)C(=O)CS2 | 0 | -2 | 1 | ? | 64*
CCCNC(=O)N(C)C[C@H]1Oc2cc(-c3cccnc3)ccc2S(=O)(=O)N([C@@H](C)CO)C[C@H]1C | / | / | 0 | 0 | -5
CC(=O)Nc1ccc(C(=O)CCl)cc1 | -6 | / | / | 0 | 27*
Cc1cc(C(=O)Nc2ccc3c(c2)C(=O)N(C)[C@H]2CC[C@H](CC(=O)N[C@@H](C)c4ccccc4)O[C@H]2CO3)no1 | / | / | -1 | -2 | -7
Cc1ccc(S(=O)(=O)Nc2ccc3c(c2)CC(=O)N([C@@H](C)CO)C[C@H](C)[C@H](CN(C)Cc2ccc(Oc4ccccc4)cc2)O3)cc1 | / | / | 1 | 2 | 69*
CN1C(=O)c2cc(NC(=O)C3CC3)ccc2OC[C@@H]2O[C@@H](CC(=O)O)CC[C@H]21 | / | / | 1 | 0 | 6
C[C@H](CO)N1C[C@H](C)[C@H](CN(C)Cc2ccc(Cl)c(Cl)c2)Oc2ccc(NC(=O)Nc3ccc(C(F)(F)F)cc3)cc2CC1=O | / | / | -1 | 11 | -4
CC(=O)N1[C@H](CO)[C@@H](c2ccccc2)[C@@H]1CNC(=O)CN1CCOCC1 | / | / | -1 | 0 | 6
CCCS(=O)(=O)N1CCn2c(nc3ccccc32)C1 | -1 | / | 15* | 0 | -5
CCCC(=O)Nc1cc(OC)c(NC(=S)Nc2ccc(CC)cc2)cc1OC | -9 | -8 | 1 | 2 | 0
C[C@@H]1CN([C@H](C)CO)C(=O)c2cc(NS(=O)(=O)c3ccc(F)cc3)ccc2O[C@@H](C)CCCCO[C@@H]1CN(C)CC1CCCCC1 | / | / | 19* | -5 | 8
COC(=O)CCCC1=CC2=CC(=O)C(C)(OC(=O)c3cccs3)C(=O)C2=CN1CCc1ccccn1 (configuration not stated) | 11 | -5 | 3 | -1 | 24*
O=C(NC1CCCC1)N1CCCCN2[C@H](CO)[C@@H](c3ccc(-c4cncnc4)cc3)[C@@H]2C1 | / | / | -3 | 0 | 34*
O=C(NC1CC1)C1=C[C@@H](C2CCCCC2)C[C@@H](OCCCCO)O1 | 3 | 8 | -3 | -9 | 39*!
SMILES | Rtt109 HAT inh | PDI inh | SIRT5 block | ERp5 block | DENV2 CPE rescue
CCn1c(C)cc(/C=C2/NC(=O)N(Cc3ccccc3F)C2=O)c1C | -6 | 7 | 3 | -4 | /
C[C@@H]1CCCCO[C@H](CN(C)C(=O)NC2CCCCC2)[C@@H](C)CN([C@@H](C)CO)C(=O)c2cc(NC(=O)c3ccccc3)ccc2O1 | / | / | / | / | 13
NC(=O)c1ccc(NC(=O)CCCc2nc(-c3ccccc3Cl)no2)cc1 | -2 | 7 | 18* | 5 | /
C[C@H](C(O)c1ccccc1)N(C)C(=O)CN (some centres not stated) | -9 | 1 | -4 | 0 | -7
Cc1noc(C)c1NC(=O)NC[C@@H]1CC[C@@H]2[C@@H](CN2Cc2cccc(-c3ccccn3)c2)O1 | / | / | 1 | -3 | ?
Cc1ncc(CN2CCC(CO)(Cc3ccccc3)CC2)s1 | 7 | 16 | 18* | 9 | 4
O=C(C1CCCCC1)N1C[C@@H](O)[C@H](n2cc(-c3ccc(F)cc3)nn2)C[C@@H]1c1ccccc1 | / | -1 | 28* | 4 | -5
COc1cccc(-c2ccc3c(c2)[C@@H]2[C@@H](CCN2C(=O)c2ccc(F)cc2)[C@H](CO)N3C)c1 | / | / | / | 11 | 24*
CN1c2ccc(Br)cc2[C@@H]2[C@@H](CCN2C(=O)C2CCCCC2)[C@@H]1CO | / | / | 3 | 0 | 67*
CN1c2ccc(-c3ccccc3F)cc2[C@H]2[C@H](CCN2S(=O)(=O)c2ccccc2)[C@@H]1CO | / | / | 9 | 3 | 21*
CC[C@H]1c2[nH]c3ccccc3c2C[C@H]2C(=O)N(c3ccc(F)cc3)C(=O)N21 | 1 | / | 0 | 0 | 57*
O=C(c1cccc(F)c1)N1C[C@@H]2[C@H](c3ccccc31)[C@@H](CO)N2C(=O)C1CC1 | / | / | 0 | 0 | 55*
CCOC(=O)[C@H]1[C@H]2COc3ccc(Cl)cc3[C@@H]2N2C(=O)c3ccc(Cl)cc3NC(=O)[C@@]12C | 2 | -1 | -4 | 2 | 52*
COc1ccc(S(=O)(=O)Nc2ccc3c(c2)C(=O)N([C@H](C)CO)C[C@@H](C)[C@H](CN(C)C(=O)Nc2ccc(F)cc2)OCCCC[C@H](C)O3)cc1 | / | / | 12 | -5 | -3
COc1ccc(-c2c(C(=O)c3ccccc3)[nH]c(N)c2C(=O)c2ccc(Br)cc2)cc1OC | / | / | -1 | 0 | ?
CC(C)(C)Cc1c(-c2ccc(Br)cc2)nc2ccc(Br)cn12 | / | -12 | 4 | 1 | 101*
N#CCNC(=O)c1nn2c(C(F)(F)F)cc(-c3ccccc3)nc2c1Br | -5 | -3 | -2 | 0 | 7
C[C@H]1CN([C@@H](C)CO)S(=O)(=O)c2ccc(C3=CCCC3)cc2O[C@H]1CN(C)C(=O)C1CCC1 | / | / | 4 | 4 | 21*
CN(C)CCCNc1oc(-c2ccccc2Cl)nc1S(=O)(=O)c1ccccc1 | -6 | 5 | 8 | 2 | 5

Compound activity deposited in PubChem BioAssay by Broad Institute.
